Assay results as given in paper PMC10163288.
Only a sample is shown. The true hit rate is not given. Values without a mark were called inactive.

B1: il10ra_site1_normal_mot_HHH_b2_03328_af2_000000127_0001_1_19_H_._HHH_b1_03894_0001_0000100001_0000001_0 (protein)
chain: SSSSSSNELYELSREALELFANGNPEEAQRVVEEAIELAEELGNRVILFTLRHLLRVISSSSSSS
B2: il10ra_site1_normal_mot_HHH_b1_08477_000000091_0001_40_57_H_._HHH_b2_05084_0001_0000800035_0000001_0 (protein)
chain: SSSSDIAEETARFLLEMAERLIEQGNPEYARQALRFALRLARDAGNPELEEEIQKLLEELGSSSS
B3: il10ra_site1_normal_mot_HHH_b2_06857_af2_000000179_0001_42_54_H_._HHH_b2_07752_af2_0001_0000500038_0000002_0 (protein)
chain: SSSSNELHEELYELIRKAAELARNGNPEEAEKVLEEARKIAEELNNELAEFQIRFLERLLSSSSS
B4: il10ra_site1_sap_4_mot_HHH_b2_01447_af2_000000258_0001_1_20_H_._HHH_b1_07772_0001_0000100001_0000002_0_0001 (protein)
chain: SSSSDTRELYRLSREAMELLARGNPEEAEKVLEEAIEIAREAGDFNFLFNLEHVLKVIEQSSSSS
B5: il10ra_site1_sap_15_mot_HHH_b2_05813_000000266_0001_1_19_H_._ems_3hC_1310_0001_af2_0001_0000600040_0000002_0_0001 (protein)
chain: SSSSADEEFEFTREKYEEARELLQNGNPEEAEEVLEEAREYLKEAGNWAALFAVEVLLKQLSSSS
B6: il10ra_site1_normal_mot_HHH_b2_02537_000000065_0001_1_20_H_._HHH_b1_07925_0001_0000100001_0000001_0 (protein)
chain: SSSSTDEVFEFTRRVIEEASELFRNGNPEEAERVLEEAREYLEELGDELALRSVEHLLRAISSSS
B7: il10ra_site1_sap_19_mot_HHH_b1_05214_000000232_0001_38_57_H_._HHH_b2_00758_0001_0000400024_0000001_0_0001 (protein)
chain: SSSSDIRELYELSREAVELRHEGNPEEAEKVVEEAEELARELNNRVLLAVIEWLREAIETSSSSS
B8: il10ra_site1_sap_16_mot_HHH_b1_06789_af2_000000041_0001_1_20_H_._HHH_b2_05269_af2_0001_0000200010_0000002_0_0001 (protein)
chain: SSSSDVEEELRELLKELEELVEEGDEEKFLRVAMEALHLAFQARDEEVLQLLWELAKELASSSSS
B9: il10ra_site1_normal_mot_HHH_b2_02693_af2_000000213_0001_19_35_H_._HHH_b2_04275_0001_0000300016_0000001_0_af2pred_0001 (protein)
chain: SSSSSSEESEELLEQLEEALRRGDEELIARLVLEIARLAEELNDKELVEELLRLLVEHQSSSSSS
B10: il10ra_site1_normal_mot_8756ee2cf497b5429c717dfc0c0bcfd6_0001_000000186_0001_1_13_H_._HHH_b2_00624_0001_0000300028_0000001_0_af2pred_0001 (protein)
chain: SSSSSEEAEELYRLLREAAELHWEGNPEEARELLEEAEELAKEAGNLNALAVIRFLLEVAGSSSS
B11: il10ra_site1_normal_mot_HHH_b2_00943_af2_000000149_0001_1_17_H_._d3c612d18aab0e0945b39b51a1e20ad4_0001_1_af2_0001_0000500040_0000001_0_af2pred_0001 (protein)
chain: SAEEVLQRQVERDPDDASALHLLLLVLAAKEGDPELVQLLRRANELSREGNPEEAREILQEAIER
B12: il10ra_site1_sap_27_mot_104c758fc23488854646035ccb2100c6_0001_000000282_0001_15_29_H_._5a9d7fc92c57439179869c3e1d567c11_0001_0001_0000100005_0000001_0_0001_af2p … (protein)
chain: SSSSSPLEKKLEATTKYLKFCLSHNDLEGIKSGLIALKQLGDESGNEEAKKVAAEVEEKLKSSSS
B13: il10ra_site1_normal_mot_HHH_b1_01779_000000096_0001_43_57_H_._HHH_b2_08219_0001_0000100005_0000001_0_af2pred_0001 (protein)
chain: SSSSNKEEAERSVRLLLELAKRLEDPERARAALRDARRTAEYVNDPELEELVEEVEREVLSSSSS
B14: il10ra_site1_sap_19_mot_HHH_b2_02053_af2_000000006_0001_3_19_H_._HHH_b1_07370_0001_0000100001_0000002_0_0001 (protein)
chain: SSSSSDEEVEELLKEAEELAEEGNPEEAAKVLLEAVRLAIQAGDEEALQKVWEVVKELAKSSSSS
B15: il10ra_site1_sap_23_mot_HHH_b2_03708_000000000_0001_1_18_H_._HHH_b1_08343_0001_0000300038_0000001_0_0001 (protein)
chain: SSSSDLEKEIFHLLIEAYHLLQRGDEEEARELLEEAKELAEELNDPALLRAVEVLLAKLDSSSSS
B16: il10ra_site1_sap_14_mot_HHH_b2_05343_000000235_0001_19_35_H_._HHH_b2_05666_0001_0000600037_0000001_0_0001 (protein)
chain: SSSSDQEFYKAVEEAIEKAIKLEKNGNPEEAERLLEEILEKAEELGNWAARWSIRHLLELLSSSS
B17: il10ra_site1_sap_19_mot_HHH_b2_05984_000000071_0001_38_52_H_._919c246ba0fc10ef4578bdc7f1052ff8_0001_0001_0000100004_0000001_0_0001 (protein)
chain: NELEEELEELVERGDEEKVAELAVKVAKEKGSFSPEQLEALRRFIEALFRDNKKVAEHLARLVID
B18: il10ra_site1_normal_mot_HHH_b2_07579_000000275_0001_1_19_H_._HHH_b1_01139_af2_0001_0000300023_0000001_0_af2pred_0001 (protein)
chain: SSSSSEEKRKVLELLRKALEIEDKEEAEKVVEEAVRLAEELNDPLAAKLAEMLLEQLEKGSSSSS
B19: il10ra_site1_sap_25_mot_HHH_b2_07388_000000275_0001_18_35_H_._7abaf38a3307e851c9e6880adce6b300_0001_1_0001_0000100003_0000001_0_0001_af2pred_0001 (protein)
chain: SSSSDEEEEEVEKLLEELEKLLERGDREEVFRLFREAARIIAELRDEEAFRRLQELLKRLFSSSS
B20: il10ra_site1_normal_mot_HHH_b2_00345_af2_000000013_0001_42_56_H_._HHH_b2_01857_0001_0000400035_0000002_0 (protein)
chain: SSSSSDEEEEEVEELLEEAKHIEDHEKRIEILLEATHLALRAQDPELVQLVWEVFHRLIRSSSSS
B21: il10ra_site1_normal_mot_HHH_b1_02062_000000185_0001_1_20_H_._HHH_b1_08089_0001_0000100003_0000001_0_af2pred_0001 (protein)
chain: SSSSDVEERVEELFEEVEELLRQGDVEEAFKVSREMIELASENQDDEAAELAREASRLFARSSSS
B22: il10ra_site1_normal_mot_HHH_b1_00999_000000080_0001_41_55_H_._HHH_b2_01363_af2_0001_0000100001_0000002_0 (protein)
chain: SSSSSSEEVEEEVERLLEEAKEIEDPEEAMRVLLEALQIALRNNNKELLQLVWRIIKELGSSSSS
B23: il10ra_site1_normal_mot_HHH_b2_03220_af2_000000223_0001_23_40_H_._HHH_b1_01843_af2_0001_0000200015_0000002_0 (protein)
chain: SSSSSSSEAEEVWRLLREALHIDDEEEVQELLEEAKRLAEELNSEVLRIVIEFLERDLSSSSSSS
B24: il10ra_site1_sap_13_mot_HHH_b2_04993_000000082_0001_43_55_H_._0a28df53656836c8faf163f96bad2529_0001_1_af2_0001_0000100004_0000002_0_0001_af2pred_0001 (protein)
chain: SSSSDEEEERLEELLEEVEELLRQGDPEEAARLLFEVAKLAAELNDDEILKLVQELVHLLFSSSS
B25: il10ra_site1_normal_mot_HHH_b2_00475_000000107_0001_44_57_H_._HHH_b1_04904_0002_0000200015_0000002_0 (protein)
chain: SSSSDIIEVLYRLQHAVAKGDEEEIEELLEELEELLKKASEEERKYIEILLHFARAQLELLSSSS
B26: il10ra_site1_normal_mot_HHH_b2_02337_000000026_0001_38_52_H_._HHH_b1_01890_af2_0001_0000100004_0000001_1 (protein)
chain: SSSSDEEEKAEELIREAEELAENGNPEEAARVAQEALRLILELGDEEALQLLWEAVRRLARSSSS
B27: il10ra_site1_sap_21_mot_HHH_b1_06914_000000280_0001_1_18_H_._HHH_b2_08153_0001_0000400035_0000001_0_0001 (protein)
chain: SSSSSREELREEVEEVIEELEEKNDTKLLHRLMELYKRAAELGDEELVREIFEVLLRIVQKSSSS
B28: il10ra_site1_normal_mot_HHH_b1_01821_000000158_0001_23_39_H_._HHH_b1_01350_af2_0001_0000300008_0000001_0 (protein)
chain: SSSSSSDEEREEAEELLEEAKHVEDPERFIELILEAVRLALRSGDEELLQEIWELFKRKSSSSSS

molecular target: il10ra, Q13651; assay: yeast display titration
Sequence (Q13651 whole entry): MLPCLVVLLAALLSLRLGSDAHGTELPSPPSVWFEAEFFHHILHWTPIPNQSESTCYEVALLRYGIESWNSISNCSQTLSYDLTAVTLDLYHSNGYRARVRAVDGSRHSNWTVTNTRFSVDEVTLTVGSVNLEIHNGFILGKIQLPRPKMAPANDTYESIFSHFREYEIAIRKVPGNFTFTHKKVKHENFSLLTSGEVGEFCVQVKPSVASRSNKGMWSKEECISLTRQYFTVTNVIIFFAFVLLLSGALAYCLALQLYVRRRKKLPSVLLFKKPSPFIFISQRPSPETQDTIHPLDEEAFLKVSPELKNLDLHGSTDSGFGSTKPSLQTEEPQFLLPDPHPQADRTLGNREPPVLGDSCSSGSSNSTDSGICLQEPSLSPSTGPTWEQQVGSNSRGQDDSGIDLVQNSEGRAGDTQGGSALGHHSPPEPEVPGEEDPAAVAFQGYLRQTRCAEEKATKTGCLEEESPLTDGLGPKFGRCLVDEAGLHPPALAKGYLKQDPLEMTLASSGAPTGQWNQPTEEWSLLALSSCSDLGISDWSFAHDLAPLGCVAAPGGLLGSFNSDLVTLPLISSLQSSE

| Binder | apparent Kd |
| --- | --- |
| B1 | no binding seen |
| B2 | no binding seen |
| B3 | no binding seen |
| B4 | no binding seen |
| B5 | no binding seen |
| B6 | no binding seen |
| B7 | no binding seen |
| B8 | no binding seen |
| B9 | no binding seen |
| B10 | no binding seen |
| B11 | no binding seen |
| B12 | no binding seen |
| B13 | no binding seen |
| B14 | no binding seen |
| B15 | no binding seen |
| B16 | no binding seen |
| B17 | no binding seen |
| B18 | no binding seen |
| B19 | no binding seen |
| B20 | no binding seen |
| B21 | no binding seen |
| B22 | no binding seen |
| B23 | no binding seen |
| B24 | no binding seen |
| B25 | no binding seen |
| B26 | no binding seen |
| B27 | no binding seen |
| B28 | no binding seen |
